In PubChem BioAssay AID694 (Emory University Molecular Libraries Screening Center, 2007):
Hit rate of the full screen: of about 1,300 compounds, about 25 (2%) were called active. The rule behind the calls is not given here. Shown is part of a subset that was picked to be rich in actives.

Biological target: Estrogen receptor (Homo sapiens) (UniProt P03372)
Experiment: blockers of coactivator recruitment to ERα – biochemical, LOPAC library, TR-FRET, primary screen (AID 694);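 note: receptor was agonist-bound with estradiol present during the assay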
Conditions: TR-FRET ERalpha-coactivator peptide binding, stronger effect = higher value

Chain of Estrogen receptor (Homo sapiens) (P03372 whole entry, looked up): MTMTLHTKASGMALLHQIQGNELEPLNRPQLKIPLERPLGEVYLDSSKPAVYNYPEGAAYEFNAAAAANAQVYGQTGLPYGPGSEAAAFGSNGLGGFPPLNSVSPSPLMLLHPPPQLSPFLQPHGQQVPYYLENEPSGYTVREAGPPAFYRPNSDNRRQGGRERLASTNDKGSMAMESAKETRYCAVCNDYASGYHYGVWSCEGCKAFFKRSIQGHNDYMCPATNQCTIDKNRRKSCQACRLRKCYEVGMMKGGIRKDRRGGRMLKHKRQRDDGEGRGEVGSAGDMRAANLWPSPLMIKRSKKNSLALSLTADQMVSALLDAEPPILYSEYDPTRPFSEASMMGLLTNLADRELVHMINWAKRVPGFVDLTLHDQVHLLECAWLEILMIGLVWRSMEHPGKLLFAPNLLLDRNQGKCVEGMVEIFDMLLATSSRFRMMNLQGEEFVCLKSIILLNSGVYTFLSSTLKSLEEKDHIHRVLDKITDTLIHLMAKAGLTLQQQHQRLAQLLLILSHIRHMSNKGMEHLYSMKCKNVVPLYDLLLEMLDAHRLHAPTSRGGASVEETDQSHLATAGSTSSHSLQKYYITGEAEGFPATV

N[C@@H](CC(=O)O)C(=O)O
inhibition (at 45 µM): -5.55% (inactive) | inhibition (inhibition, at 15 µM): -8.89%

C[C@@H](NC(=O)/C(C#N)=C/c1ccc(O)c(O)c1)c1ccccc1
inhibition (at 45 µM): 2.49% (inactive) | inhibition (inhibition, at 15 µM): 3.07%

COc1ccccc1N1CCN(CCCNc2cc(=O)n(C)c(=O)n2C)CC1
inhibition (at 45 µM): 4.48% (inactive) | inhibition (inhibition, at 15 µM): 2.87%

Cc1cc(N)c2ccccc2[n+]1CCCCCCCCCC[n+]1c(C)cc(N)c2ccccc21
inhibition (at 45 µM): 19.8% (inactive) | inhibition (inhibition, at 15 µM): 30.1%

CN1C(C)(C)CCCC1(C)C
inhibition (at 45 µM): -1.09% (inactive) | inhibition (inhibition, at 15 µM): -2.02%

COc1cc(=O)n(C)c2c(OCC(O)C(C)(C)O)cccc12 (stereo not given)
inhibition (at 45 µM): -4.43% (inactive) | inhibition (inhibition, at 15 µM): 3.61%

Cc1cc(N)c2ccccc2[n+]1CCCCCCCCCCCCCC[n+]1c(C)cc(N)c2ccccc21
inhibition (at 45 µM): 73.8% [fluorescence artefact?] (active) | inhibition (inhibition, at 15 µM): 65.9%

Nc1ncn([C@@H]2O[C@H](CO)[C@@H](O)[C@H]2O)c(=O)n1
inhibition (at 45 µM): -1.93% (inactive) | inhibition (inhibition, at 15 µM): -4.32%

CCCCCCCCCCCCCCCC(=O)OC(CC(=O)O)C[N+](C)(C)C (stereo not given)
inhibition (at 45 µM): 12.7% (inactive) | inhibition (inhibition, at 15 µM): 4.2%

C=CCN1CCc2c(cc(O)c(O)c2Br)[C@@H](c2ccccc2)C1
inhibition (at 45 µM): 2.69% (inactive) | inhibition (inhibition, at 15 µM): 6.75%

Oc1cc(O)cc(/C=C/c2ccc(O)c(O)c2)c1
inhibition (at 45 µM): 70.5% (inactive) | inhibition (inhibition, at 15 µM): 32.3%

O=c1c2ccccc2nc2n1CCc1c-2[nH]c2ccccc12
inhibition (at 45 µM): 2.93% (inactive) | inhibition (inhibition, at 15 µM): 1.11%

CC1(C)CCC2=C(O1)c1ccccc1C(=O)C2=O
inhibition (at 45 µM): 0.18% (inactive) | inhibition (inhibition, at 15 µM): -0.19%

CCCCOC(=O)NS(=O)(=O)c1sc(CC(C)C)cc1-c1ccc(Cn2c(CC)nc3c(C)cc(C)nc32)cc1
inhibition (at 45 µM): 8.38% (inactive) | inhibition (inhibition, at 15 µM): 2.57%

CCCc1c(OCCCOc2ccc(OCC(=O)O)cc2)ccc(C(C)=O)c1O
inhibition (at 45 µM): -1.06% (inactive) | inhibition (inhibition, at 15 µM): 5.6%

CN(C)CCCO[C@@H]1[C@H]2OC(C)(C)O[C@H]2O[C@@H]1C(O)CO (stereo not given in full)
inhibition (at 45 µM): 6.83% (inactive) | inhibition (inhibition, at 15 µM): -5.23%

N[C@@H](CCCC(=O)O)C(=O)O
inhibition (at 45 µM): -21.2% (active) | inhibition (inhibition, at 15 µM): 50.5%

CN(C)C(=O)/N=N/C(=O)N(C)C
inhibition (at 45 µM): -2.24% (inactive) | inhibition (inhibition, at 15 µM): -4.27%

Cc1cc2c(cc1Cl)N(C(=O)Nc1ccnc3ccccc13)CC2
inhibition (at 45 µM): -4.11% (inactive) | inhibition (inhibition, at 15 µM): 1.97%

COc1ccc(/C=C/C(=O)Nc2ccccc2C(=O)O)cc1OC
inhibition (at 45 µM): 3.42% (inactive) | inhibition (inhibition, at 15 µM): 4.38%

COc1ccccc1CNCCCCCCNCCCCCCCCNCCCCCCNCc1ccccc1OC
inhibition (at 45 µM): 10.9% (inactive) | inhibition (inhibition, at 15 µM): 6.92%

C=Cc1c(C)c2cc3[nH]c(cc4nc(cc5nc(cc1[nH]2)C(C)=C5CCC(=O)O)C(CCC(=O)O)=C4C)c(C)c3C=C
inhibition (at 45 µM): 93.6% [fluorescence artefact?] (active) | inhibition (inhibition, at 15 µM): 73.7%

O=C(O)C1=CC(=C(c2ccc(O)c(C(=O)O)c2)c2ccc(O)c(C(=O)O)c2)C=CC1=O
inhibition (at 45 µM): 88.6% [fluorescence artefact?] (active) | inhibition (inhibition, at 15 µM): 76%

Cn1cc(C(F)(F)F)nc1-c1ccc(OCC(O)CNCCOc2ccc(O)c(C(N)=O)c2)cc1 (stereo not given)
inhibition (at 45 µM): -4.07% (inactive) | inhibition (inhibition, at 15 µM): -6.05%

Oc1cc(O)c2c(c1)O[C@H](c1ccc(O)c(O)c1)[C@@H](O)C2
inhibition (at 45 µM): 26.6% (inactive) | inhibition (inhibition, at 15 µM): 10.3%

C[N+](C)(C)CC=O
inhibition (at 45 µM): 0.73% (inactive) | inhibition (inhibition, at 15 µM): -1.9%

COc1ccccc1NC(=O)Nc1nc(-c2cccnc2)nc2ccccc12
inhibition (at 45 µM): 7.9% (inactive) | inhibition (inhibition, at 15 µM): 4.04%

O=C(Nc1cccc(C(=O)Nc2ccc(S(=O)(=O)O)c3cc(S(=O)(=O)O)cc(S(=O)(=O)O)c23)c1)Nc1cccc(C(=O)Nc2ccc(S(=O)(=O)O)c3cc(S(=O)(=O)O)cc(S(=O)(=O)O)c23)c1
inhibition (at 45 µM): -3.86% (inactive) | inhibition (inhibition, at 15 µM): -2.37%

COc1ccc2c(c1)c(CC(=O)N1CCOCC1)c(C)n2C(=O)c1ccc(Cl)cc1
inhibition (at 45 µM): 2.58% (inactive) | inhibition (inhibition, at 15 µM): 0.53%

NS(=O)(=O)c1cccc2c1c([N+](=O)[O-])cc1nc(O)c(O)nc12
inhibition (at 45 µM): -0.73% (inactive) | inhibition (inhibition, at 15 µM): -5.25%

COc1ccccc1N1CCN(CCN(C(=O)c2ccc(I)cc2)c2ccccn2)CC1
inhibition (at 45 µM): 10.1% (inactive) | inhibition (inhibition, at 15 µM): 2.05%

Nc1ncnc2c1ncn2[C@@H]1O[C@H](C(=O)NC2CC2)[C@H](O)C1O (stereo not given in full)
inhibition (at 45 µM): -7.62% (inactive) | inhibition (inhibition, at 15 µM): -0.92%

CN(C)CCOC(c1ccccc1)c1ccccc1
inhibition (at 45 µM): 0% (inactive) | inhibition (inhibition, at 15 µM): 1.48%

CC(C)[C@@H]1NC(=O)[C@H](CCCCN)NC(=O)[C@@H](Cc2c[nH]c3ccccc23)NC(=O)[C@H](Cc2ccc(O)cc2)NC(=O)[C@H](C)N(C)C(=O)[C@H](Cc2ccccc2)NC1=O
inhibition (at 45 µM): 5.89% (inactive) | inhibition (inhibition, at 15 µM): -1.62%

Oc1cc2c(c(Cl)c1O)CCNCC2c1ccccc1 (stereo not given)
inhibition (at 45 µM): -1.88% (inactive) | inhibition (inhibition, at 15 µM): 4.73%

Cc1c(CC(C)(C)C(=O)O)n(Cc2ccc(Cl)cc2)c2ccc(F)cc12
inhibition (at 45 µM): 9.14% (inactive) | inhibition (inhibition, at 15 µM): 5.8%

O=C(Nc1cc(C(=O)Nc2ccc(S(=O)(=O)O)cc2S(=O)(=O)O)cc(C(=O)Nc2ccc(S(=O)(=O)O)cc2S(=O)(=O)O)c1)Nc1cc(C(=O)Nc2ccc(S(=O)(=O)O)cc2S(=O)(=O)O)cc(C(=O)Nc2ccc(S(=O)(=O)O)cc2S(=O)(=O)O)c1
inhibition (at 45 µM): 22.9% (inactive) | inhibition (inhibition, at 15 µM): 17.2%

NC(N)=NC(N)=Nc1cccc(Cl)c1
inhibition (at 45 µM): -5.64% (inactive) | inhibition (inhibition, at 15 µM): -4.32%

NC(CCCP(=O)(O)O)C(=O)O (stereo not given)
inhibition (at 45 µM): -8.81% (inactive) | inhibition (inhibition, at 15 µM): -3.89%

NCCCS(=O)(=O)O
inhibition (at 45 µM): -5.28% (inactive) | inhibition (inhibition, at 15 µM): -0.89%

CCCCCCCCCCCCC/C=C/C(O)C(N)CO (stereo not given)
inhibition (at 45 µM): 17.6% (inactive) | inhibition (inhibition, at 15 µM): -17.3%

N#C/C(=C\c1c[nH]c2ccccc12)C(=O)c1ccc(O)c(O)c1
inhibition (at 45 µM): 4.91% (inactive) | inhibition (inhibition, at 15 µM): 10.1%

COc1ccc(CCNC[C@@H](O)c2ccc(O)cc2)cc1OC
inhibition (at 45 µM): 1.27% (inactive) | inhibition (inhibition, at 15 µM): 1.3%

N#C/C(=C\c1ccc(O)c(O)c1)C(=O)NCCCNC(=O)/C(C#N)=C/c1ccc(O)c(O)c1
inhibition (at 45 µM): 51.7% (inactive) | inhibition (inhibition, at 15 µM): 37.2%

NCC(O)C1CCCCCCC1 (stereo not given)
inhibition (at 45 µM): -4.78% (inactive) | inhibition (inhibition, at 15 µM): 1.99%

Cc1nc(N=Nc2ccc(C(=O)O)cc2)c(COP(=O)(O)O)c(C=O)c1O
inhibition (at 45 µM): 6.52% (inactive) | inhibition (inhibition, at 15 µM): -0.22%

N=C(N)c1ccc(OCCCCCOc2ccc(C(=N)N)cc2)cc1 (tested in a mixture with another compound)
inhibition (at 45 µM): 3.73% (inactive) | inhibition (inhibition, at 15 µM): 1.26%

Cc1cc(C)c(NC(=O)C[C@H](CC(=O)O)c2cccc3ccccc23)c(C(=O)N2CCC3(CCCC3)CC2)c1
inhibition (at 45 µM): 4.81% (active) | inhibition (inhibition, at 15 µM): 53%

CC[C@@H](C)[C@H]1O[C@]2(CC[C@@H]1C)C[C@@H]1C[C@@H](C/C=C(\C)[C@@H](O[C@H]3C[C@H](OC)[C@@H](O[C@H]4C[C@H](OC)[C@@H](O)[C@H](C)O4)[C@H](C)O3)[C@@H](C)/C=C/C=C3\CO[C@@H]4[C@H](O)C(C)=C[C@@H](C(=O)O1)[C@]34O)O2
inhibition (at 45 µM): -0.86% (inactive) | inhibition (inhibition, at 15 µM): 3.41%

[N-]=[N+]=Nc1ccc(C(=O)CSC[C@H](NC(=O)CC[C@H](N)C(=O)O)C(=O)NCC(=O)O)cc1
inhibition (at 45 µM): 75.4% [fluorescence artefact?] (active) | inhibition (inhibition, at 15 µM): 74%
